Only some compounds are listed: those with a hit (about 7.2% of all), similar ones and a draw of the others.
ERK AVP inh = qHTS Assay for Inhibitors of the ERK Signaling Pathway using a Homogeneous Screening Assay; Potency, µM (highest dose often 57.5 µM), without a hit: top-dose activity, negative = inhibition, hits mostly inhibitors; actives 0.99% (n = 72,000); HEK293-V1b, vasopressin-stimulated pERK AlphaScreen; note: % is set by controls: 0 for no effect and ±100 for the full control effect; nearly all actives have a fitted effect of over 55% in size
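HEK293 cells stably expressing V1b receptor, preincubated 30 min at 37 °C with compound, then stimulated 5 min with 25 nM vasopressin. Phospho-ERK by AlphaScreen SureFire after 5 h RT; normalized to DMSO and vasopressin; AC50 by Hill fit.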
PK Bst = Pyruvate Kinase. purified pyruvate kinase, luminescence ATP production; ribose 5-phosphate activator present at AC10. Potency, µM. actives 1.2% (n = 51,000); in the data active = potency below about 11 µM; inconclusive = mostly about 12 µM to 25 µM;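 the screen sought inhibitors and activators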;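 note: scaled between full activation by ribose 5 phosphate and full inhibition by luteolin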
TSHR agonist = qHTS Assay for Agonists of the Thyroid Stimulating Hormone Receptor | Thyrotropin receptor (Homo sapiens), P16473 | HEK293-CNG-TSHR cells (CNG channel as cAMP sensor), membrane potential dye, cAMP | Potency, µM (top dose mostly 57.1 µM), for inactives: at the top dose activation, actives largely listed as activators | actives 0.48% (n = 73,000); active = well fitted activation curve with a large enough effect in the main read-out, with a control signal flat, not every such curve was filed as active; inconclusive = small, poorly fitted or top-dose-only effect, or a change in a side signal; inactive = no such curve, though single readings can be large or run the other way; % of control where 0% means no effect;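 note: the control signal comes from parental cells without the receptor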
Target sequence (P16473 whole entry, looked up): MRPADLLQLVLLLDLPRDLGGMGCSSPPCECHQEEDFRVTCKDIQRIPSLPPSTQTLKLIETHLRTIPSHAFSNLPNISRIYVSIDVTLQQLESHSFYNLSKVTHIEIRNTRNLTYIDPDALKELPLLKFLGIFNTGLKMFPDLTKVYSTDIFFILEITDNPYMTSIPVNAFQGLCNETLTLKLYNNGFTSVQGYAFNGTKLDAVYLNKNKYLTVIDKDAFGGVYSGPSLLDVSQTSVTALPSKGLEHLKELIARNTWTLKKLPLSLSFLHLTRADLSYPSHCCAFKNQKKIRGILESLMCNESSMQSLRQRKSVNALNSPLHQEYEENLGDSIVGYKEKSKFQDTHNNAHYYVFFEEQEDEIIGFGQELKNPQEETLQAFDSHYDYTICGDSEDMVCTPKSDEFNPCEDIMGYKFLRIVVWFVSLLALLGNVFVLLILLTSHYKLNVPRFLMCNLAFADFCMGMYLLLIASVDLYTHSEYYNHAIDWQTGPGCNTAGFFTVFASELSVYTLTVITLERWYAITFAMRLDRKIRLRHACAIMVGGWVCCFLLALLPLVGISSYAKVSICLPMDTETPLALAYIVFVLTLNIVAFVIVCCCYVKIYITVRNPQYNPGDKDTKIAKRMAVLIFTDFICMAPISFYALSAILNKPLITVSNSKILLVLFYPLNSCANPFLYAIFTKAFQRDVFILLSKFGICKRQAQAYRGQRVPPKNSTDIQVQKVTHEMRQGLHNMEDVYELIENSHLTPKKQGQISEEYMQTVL
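cAMP rise detected as CNG-channel membrane depolarization by fluorescent dye (emission 590 nm), 30 min after compound, following 60 min dye loading containing 100 uM RO 20-1724 at room temperature. Cells: TSHR/CNG HEK 293, with parental CNG HEK 293 as control.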
FLuc inh = qHTS Assay for Inhibitors of Firefly Luciferase | Luciferin 4-monooxygenase (Photinus pyralis), P08659 | purified firefly luciferase, luminescence, 8 min | Potency, µM (titrated, usually from 57.1 µM), without a hit: top-dose activity change, negative = inhibition, hits mostly inhibitors | actives 2.2% (n = 72,000) | AID 411, 2009; note: % is set by controls: 0 for no effect and ±100 for the full control effect; nearly all actives have a fitted effect of over 40% in size
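Titration-based qHTS; buffer 50 mM imidazole pH 7.2, 50 mM KCl, 7 mM MgCl2, 10 uM ATP, 0.01% Tween 20, 0.05% BSA; luciferase/luciferin detector mix added after compound; 8 min, ambient; luminescence.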
HEK293 cAMP cs = qHTS Assay for Agonists of the Thyroid Stimulating Hormone Receptor: Activators of Intracellular cAMP Concentrations in Parental HEK 293. Potency, µM (highest dose often 57.1 µM), without a hit: at the top dose activation, usual class: activators. actives 2.5% (n = 73,000). AID 938, 2007. parental HEK293 CNG cAMP sensor, membrane potential fluorescence; note: % of control where 0% means no effect; nearly all actives have a fitted effect of over 55% in size
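Counterscreen for endogenous-receptor signalling: CNG-channel HEK 293 cells report cAMP rise by membrane depolarization. After 60 min dye equilibration with 100 uM RO 20-1724, compounds incubated 30 min before bottom-read fluorescence at 590 nm.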
Tau fil binding = qHTS Assay for Tau Filament Binding. Microtubule-associated protein tau (Homo sapiens), P10636. recombinant tau filaments, thioflavin S fluorescence, 15 h; filaments grown with octadecylsulfate alongside compound. Potency, µM (top dose mostly 57.1 µM), inactives show at the top dose activity change, negative = inhibition. actives 2% (n = 71,000). AID 596, 2007;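 note: % is set by controls: 0 for no effect and ±100 for the full control effect; actives lower thioflavin S fluorescence by blocking filaments or displacing dye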
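Read-out: ThS fluorescence, 450 nm excitation/510 nm emission; lower signal marks blocked filament formation or displaced dye. Tau at 1 uM with 30 uM ODS, 10 uM ThS, 5 mM DTT, 100 mM NaCl, 10 mM HEPES pH 7.4; 15 h, 37 C.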
* = called active by the depositor; u = inconclusive; x = no result shown; [ ] = another dose, or the depositor's remark. Unless noted, calls come from the whole dose curve; as a rule, active = well fitted curve in the direction sought with a large enough effect; inconclusive = small, poorly fitted or top-dose-only effect, or another doubt; inactive = no such curve, though single readings can be large; an effect the other way counts as inactive or inconclusive. Potency is the fitted concentration of half-maximal effect.

SMILES	ERK AVP inh	PK Bst	TSHR agonist	FLuc inh	HEK293 cAMP cs	Tau fil binding
O=C1C=C(N2CCN(c3ccccn3)CC2)C(=O)c2c(O)ccc(O)c21	u	x	u	-15.1%[11.4 µM]	-37.1%[11.4 µM]	1.58µM*
COc1ccc(CNc2cc(-c3ccccc3OC)ncn2)c(OC)c1	u	x	u	-0.6%[2.29 µM]	u	-0.1%
C[C@]12C=CC(=O)C=C1CC[C@@H]1[C@H]3C[C@@H](O)[C@](O)(C(=O)CO)[C@@]3(C)C[C@H](O)[C@]12F	10.0%[25.7 µM]	x	-10.3%[25.6 µM]	4.0%[25.5 µM]	-2.1%[25.6 µM]	-5.1%[25.6 µM]
CCC(SC1=Nc2ccccc2C2=NC(CC(C)C)C(=O)N12)C(=O)Nc1ccc2c(c1)OCO2 (stereo not given)	-3.6%	>57	u	-4.5%	15.8µM*	-29.5%
O=C(c1ccc(-c2ccccc2)cc1)N1CCN(c2ncccn2)CC1	3.5%	>57	u	0.7%	25.1µM*	5.3%
Cc1nc2nc(-c3ccccc3)cc(=O)n2[nH]1	13.0%	x	2.1%	25.1µM*	8.1%	-6.9%
Cc1onc(-c2ccccc2)c1C(N)=O	-22.1%	>57	-0.4%	0.8%	-9.1%	-2.9%
c1ccc2sc(N3CCN(Cc4ccc5c(c4)OCO5)CC3)nc2c1	4.9%	x	21.5%	0.0%	23.1%	u
CN(C)CCc1c[nH]c2ccc(CC3COC(=O)N3)cc12 (stereo not given)	-5.3%	x	x	x	x	x
CCOc1ccc(N2C(=O)CC(N3CCN(c4ccccc4F)CC3)C2=O)cc1 (stereo not given)	2.7%	x	x	-0.5%	23.1%	7.5%
CN1CCc2c(sc3c2C(=O)NC(c2ccc(-c4cccc(Cl)c4)o2)N3)C1 (stereo not given)	0.5%	x	-21.3%	-1.5%	-10.2%	1.26µM*
CCOc1ccc(NC(=O)c2oc3ccccc3c2NC(=O)CC)cc1	0.1%	5.36*	10.2%	-2.8%	27.4%	42.8%
CCOC(=O)c1cc2c(=O)n3ccccc3nc2n(Cc2ccc(Cl)cc2)c1=N	-12.8%	>57	0.5%	0.7%	-29.9%	0.501µM*
O=C(CC(Nc1ccccc1)C(=O)O)c1ccccc1 (stereo not given)	-23.1%	10.4*	-4.4%	12.6µM*	5.1%	-28.5%
Cc1ccc(N(CC(=O)N2CC(=O)Nc3ccccc32)S(=O)(=O)c2ccc3c(c2)OCCO3)cc1	-0.5%	>57	7.94µM*	-0.8%	10.1%	-8.1%
c1cncc(-c2csc(NCc3ccco3)n2)c1	x	x	-1.8%	x	11.2%	x
CC(C)(CS)C(=O)N1CCC[C@H]1C(=O)O	-4.9%[25.7 µM]	x	0.3%[25.6 µM]	-1.1%[25.5 µM]	3.6%[25.6 µM]	-3.3%[25.6 µM]
Cc1cccc(N2CCN(CC(=O)NCC3CCCCC3)CC2)c1C	25.1µM*	>57	u	1.2%	u	-5.2%
C[C@H](CCC(=O)O)[C@H]1CC[C@@H]2[C@@H]3CC[C@H]4C[C@@H](O)CC[C@@]4(C)[C@@H]3C[C@H](O)[C@@]21C	4.3%[11.5 µM]	x	0.1%[11.4 µM]	3.6%[11.4 µM]	4.0%[11.4 µM]	4.7%[11.4 µM]
Cc1ccc2oc(C(=O)NCc3ccc4c(c3)OCO4)c(C)c2c1	-3.5%	>57	u	3.0%	u	15.7%
COCCn1c(C)cc(C(=O)CSc2nnc(C)s2)c1C	-12.2%	u	0.5%	10µM*	-0.2%	9.4%
Cc1nc2cc(NC(=O)NCc3ccc4c(c3)OCO4)ccc2o1	-26.0%	>57	13.5%	-6.5%	7.8%	0.4%
C=CCOc1ccc(/C=C/C(C)=N\O)cc1	-4.5%	x	2.0%	15.8µM*	-3.2%	-5.7%
CC(C)(C)NC(=O)C(c1ccco1)N(C(=O)c1csnn1)c1ccccc1 (stereo not given)	4.3%	>57	11.9%	-0.1%	5.9%	3.5%
c1ccc(Nc2nc(-c3ccc4c(c3)OCO4)nc3ccccc23)cc1	15.8µM*	x	x	-1.2%[2.29 µM]	5.0%	25.1µM*
SMILES	ERK AVP inh	PK Bst	TSHR agonist	FLuc inh	HEK293 cAMP cs	Tau fil binding
CC1(Cc2cn(CCC#N)c3ccccc23)OCCO1	-1.2%	>57	15.8µM*	3.2%	15.3%	18.4%
FC(F)(F)c1ccccc1-c1nc(NCCN2CCOCC2)c2ccccc2n1	-3.6%	x	-1.8%	1.5%[2.29 µM]	8.0%	-17.0%
CCC/C=C(\CCC)C(NC(=O)c1ccc(C(=O)OC)cc1)c1ccc(C(=O)OC)cc1 (stereo not given)	6.2%	x	u	x	u	-0.4%
Cc1ccc(C(=O)Nc2nc3ccccc3c(=O)s2)cc1	5.0%	6.81*	4.7%	u	11.9%	-1.4%
Nc1ncnc2c1ncn2[C@H]1O[C@@H](CO)[C@@H](O)[C@H]1N	3.9%[11.5 µM]	x	-1.0%[11.4 µM]	0.1%[11.4 µM]	1.7%[11.4 µM]	5.1%[11.4 µM]
O=C(OC1CCCCC1)c1ccc2c(c1)C1C=CCC1C(C(=O)O)N2 (stereo not given)	45.2%	>57	0.9%	x	4.2%	0.631µM*
COC(=O)c1cc2sccc2n1CC(=O)Nc1ccc(OC)c(OC)c1OC	-19.9%	>57	3.4%[11.4 µM]	0.9%	2.2%	23.1%
COc1ccc(C2c3c(oc4ccccc4c3=O)C(=O)N2c2ccc(C)cn2)cc1OC (stereo not given)	-19.5%	x	-15.3%	0.0%	10.5%	6.31µM*
CCN(CC)[C@@H](C)C(=O)N1c2ccccc2Sc2ccccc21	x	x	x	1.3%	28.1%	-7.1%
O=C(CCNS(=O)(=O)c1ccc2c(c1)CCC(=O)N2)NCc1ccc2c(c1)OCO2	3.2%	>57	-3.1%	0.2%	-6.1%	-0.6%
c1ccc2c(-c3nc(-c4ccncc4)no3)cccc2c1	u	>11.4	24.9%	-17.6%	20.1%	66.9%
Cc1cc(C)c2c(CC(=O)NCc3ccco3)coc2c1	-18.2%	>57	31.6µM*	0.7%	17.5%	0.7%
N#Cc1c(/N=C/c2cccs2)sc2c1CCC2	-18.5%	u	8.7%	10µM*	3.8%	15.8µM*
CC(=O)OCC(=O)[C@@]12OC3(CCCC3)OC1CC1C3CCC4=CC(=O)C=C[C@@]4(C)[C@]3(F)C(O)C[C@]12C (stereo not given in full)	11.4%	x	x	x	x	x
COc1cccc(/C=N/n2c(-c3ccco3)nc3ccccc3c2=O)c1	-0.6%	>57	u	-0.8%	15.8µM*	22.0%
Clc1ccc(-c2nnc(-c3ccccc3Cl)o2)cc1	41.7%	x	u	12.6µM*	u	86.7%
CCn1c(SCC(=O)NCc2ccccc2)nc2ccccc2c1=O	6.5%	>57	-3.7%	1.6%	121.5%	9.2%
CCOc1ccccc1N1CCN(S(=O)(=O)c2cccs2)CC1	3.3%	>57	u	2.0%	10µM*	-0.8%
Cn1c(CSc2ccccc2)c(C#N)c2ccccc21	34.3%	>57	u	3.2%	25.1µM*	12.3%
CC(C)C(C(=O)Nc1ccc2c(c1)OCO2)N1C(=O)c2ccccc2C1=O (stereo not given)	-22.1%	x	u	-1.1%	u	u
Cc1ccccc1-c1nc(NCc2cccnc2)c2ccccc2n1	-9.4%	x	u	0.3%[2.29 µM]	u	-9.4%
Cc1nc2cc(NC(=O)N3c4ccccc4CC3C)ccc2o1 (stereo not given)	-28.3%	u	1.2%	12.6µM*	-1.1%	-3.9%

Bioassay records: PubChem, National Center for Advancing Translational Sciences (NCATS)
